Bioassay records: PubChem BioAssay, several laboratories
The list is not random: actives were taken first. Their share in the collection is about 1.9%.
Jurkat viability: reduces viability or proliferation of Jurkat cells; Jurkat E6.1 viability, ATP luminescence, 48 h; inhibition, % at 4 µM; 56,000 tested, 1.2% active; AID 463;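 active means inhibition above the mean inhibition of all tested compounds plus 3 SD, cut at about 28% in these data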
Her2 expr inh: Her2 kinase expression inhibition | P04626 | SKBR-3 HER2 protein level, AlphaScreen, 18-24 h; active compounds read low | HER2 level % of control, % at 10 µM | 65,000 tested, 0.69% active | AID 645;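 active means HER2 level under 5% of the carrier-only control; inconclusive means no clear call, values can overlap the other calls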;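 further: 100% = DMSO carrier and 0% = 500 nM PU-H71 HSP90 inhibitor; lower value means stronger loss of Her2 protein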
Target sequence (P04626 whole entry, looked up): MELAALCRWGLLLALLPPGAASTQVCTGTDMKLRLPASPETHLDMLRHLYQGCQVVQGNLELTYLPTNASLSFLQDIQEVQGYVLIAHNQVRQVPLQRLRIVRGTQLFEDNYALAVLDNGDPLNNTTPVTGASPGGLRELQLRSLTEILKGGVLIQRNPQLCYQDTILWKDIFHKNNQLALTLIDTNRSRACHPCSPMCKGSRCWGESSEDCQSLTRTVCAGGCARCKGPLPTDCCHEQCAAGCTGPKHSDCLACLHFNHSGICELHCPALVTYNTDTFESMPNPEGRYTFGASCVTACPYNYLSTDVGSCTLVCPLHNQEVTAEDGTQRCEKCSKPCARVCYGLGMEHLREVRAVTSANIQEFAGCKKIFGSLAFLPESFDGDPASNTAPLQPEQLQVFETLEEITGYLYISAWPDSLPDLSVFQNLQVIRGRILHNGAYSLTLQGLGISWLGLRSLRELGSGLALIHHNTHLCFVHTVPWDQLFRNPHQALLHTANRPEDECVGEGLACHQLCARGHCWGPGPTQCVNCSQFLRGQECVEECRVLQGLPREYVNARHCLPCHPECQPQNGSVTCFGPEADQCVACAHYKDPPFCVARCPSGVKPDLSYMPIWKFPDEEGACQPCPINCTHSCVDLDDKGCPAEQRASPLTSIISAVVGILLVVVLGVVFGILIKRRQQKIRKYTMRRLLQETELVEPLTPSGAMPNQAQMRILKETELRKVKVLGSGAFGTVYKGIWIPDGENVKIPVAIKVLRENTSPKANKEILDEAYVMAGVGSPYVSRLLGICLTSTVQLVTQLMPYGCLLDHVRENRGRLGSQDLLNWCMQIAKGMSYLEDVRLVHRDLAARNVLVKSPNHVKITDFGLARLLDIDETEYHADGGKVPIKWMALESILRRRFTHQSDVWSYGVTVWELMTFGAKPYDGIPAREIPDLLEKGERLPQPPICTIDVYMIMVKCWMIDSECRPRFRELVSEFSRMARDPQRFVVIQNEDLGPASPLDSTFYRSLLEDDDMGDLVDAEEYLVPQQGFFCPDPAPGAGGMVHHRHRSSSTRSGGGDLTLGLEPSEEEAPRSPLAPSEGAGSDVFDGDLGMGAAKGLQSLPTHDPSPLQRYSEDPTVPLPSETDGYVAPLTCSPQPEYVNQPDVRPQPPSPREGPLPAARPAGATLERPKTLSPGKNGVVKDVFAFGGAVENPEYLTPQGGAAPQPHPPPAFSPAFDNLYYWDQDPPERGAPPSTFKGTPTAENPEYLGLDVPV
SKBR3 24h inh: SK-BR-3 proliferation inhibitors; SK-BR-3 viability, CellTiter-Glo ATP luminescence, 24 h; active compounds read low; viability, % at 10 µM; 41,000 tested, 0.47% active; AID 847;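 active means viability at or below the median of all test compounds minus 3 SD, in both replicates if run twice, cut at about 45% in these data; inconclusive means duplicate replicates that disagree with each other; inactive means viability above that cutoff in every replicate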;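 further: 100% = median untreated cell wells and 0% = median positive control drug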
Numbers without * were called inactive; ? = inconclusive; nt = not tested or not shown.

SMILES	Jurkat viability	Her2 expr inh	SKBR3 24h inh
CC1CCc2nn(CC(=O)NCCN3CCCCC3C)cc2C1 (stereo unspecified)	-0.6	105.5	nt
O=C(CN1CCN(C(c2ccccc2)c2ccccc2)CC1)N1CCOCC1	3.7	103.7	nt
COc1ccccc1NC(=O)N(Cc1ccco1)Cc1cc2cc(C)cc(C)c2[nH]c1=O	13.7	67.0	92.7
COc1ccc(C)cc1-n1nnnc1SCc1cc(=O)n2cc(C)ccc2n1	24.6	92.5	nt
COC(=O)c1ccc(Oc2nc(C)cc(Oc3ccccc3)n2)cc1	-13.6	74.2	85.5
Cc1cccc(N2CCN(C(=O)c3ccc(CS(=O)(=O)c4ccccc4C)o3)CC2C)c1 (stereo unspecified)	94.1*	36.2	nt
CC(c1ccccc1)N1CNc2c(c(=O)n(C)c(=O)n2C)C1 (stereo unspecified)	0.7	94.1	133.5
Cc1ccc2[nH]c3c(NCc4ccco4)ncnc3c2c1	36.9*	43.4	93.7
CC(C)CC(c1nnnn1Cc1ccccc1)N1CCN(C(=O)c2ccco2)CC1 (stereo unspecified)	4.3	100.5	nt
CC1(C)CC(=O)C2(CC3=C(CC(C)(C)CC3=O)O2)C(=O)C1	-1.1	-33.0*	89.7
CC1(C)Cc2noc(N)c2C(C)(C)N1OC(=O)c1ccco1	4.1	112.5	94.8
CC(=O)N1CCc2cc(S(=O)(=O)CCC(=O)N3CCN(C(=O)c4ccco4)CC3)ccc21	-12.6	150.3	nt
CCN(CC)C(=O)C1CCN(S(=O)(=O)c2ccc(C3CNC(=O)C3)cc2)CC1 (stereo unspecified)	10.3	90.6	nt
COC(=O)c1[nH]c2c(c1C)C(=O)CCC2	4.5	88.0	57.2
Cc1cc(NC(=O)CSc2nc3ccccc3c(=O)n2C2CCCC2)no1	71.0*	66.6	88.5
Nc1cc(C(=O)O)ccc1Nc1ccc(F)c(F)c1	4.4	93.1	103.9
COC(=O)c1ccc(CSc2nc3scc(-c4cccs4)c3c(=O)[nH]2)o1	-1.9	96.7	nt
Cn1nnnc1SCC(=O)Nc1ccc(Oc2ccc(Cl)cc2)cc1	50.9*	94.0	90.4
COc1ccccc1-c1cc(C(=O)Nc2cc(C)nn2-c2ccccc2)no1	89.2*	76.2	67.2
O=C(Nc1ccc(S(=O)(=O)N2CCc3ccccc32)cc1)c1ccco1	11.1	92.2	nt
CNC(=O)C1C2C=CC3(O2)C1C(=O)N(CCOC)C3C(=O)NCc1ccc(OC)cc1 (stereo unspecified)	nt	70.7	95.3
COc1ccc(CNc2cc(C)nc3ncnn23)c(OC)c1	79.8*	82.9	39.6*
OCCNc1nc(C2CC2)nc2c1nnn2Cc1ccccc1Cl	7.1	79.9	69.0
O=C(Nc1ccc(N2CCOCC2)c(Cl)c1)c1cccnc1	3.1	86.8	nt
CCOC(=O)CCS(=O)(=O)c1nc(-c2ccccc2)cc(C(F)(F)F)n1	67.8*	-8.7*	61.0
SMILES	Jurkat viability	Her2 expr inh	SKBR3 24h inh
CCOC(=O)c1cnn(CC2CCCCC2)c1N	-4.2	107.3	103.2
CN(CC1CCCO1)S(=O)(=O)c1ccc(C(=O)Nc2nc3cc4c(cc3s2)OCO4)cc1 (stereo unspecified)	17.6	84.3	nt
CCOC(=O)CSC1=C(C#N)C(c2ccc(C)s2)CC(=O)N1 (stereo unspecified)	86.3*	42.6	117.7
COCCn1c(Cc2ccccc2)nnc1SCC(=O)NC(C)(C)C	11.6	105.0	97.2
CC(=O)/C=C(\C)NCCNc1c(F)c(F)c(CO)c(F)c1F	nt	108.1	81.0
CN(CCNC(=O)c1ccc(N2CCCC2=O)cc1)CCc1ccccc1	nt	108.0	nt
CCC(=O)N1CCc2cc(S(=O)(=O)Nc3ccc4c(c3)OCCO4)ccc21	nt	63.5	nt
CCCCn1c(SCC(=O)c2ccc(OC)cc2OC)nc2cc(S(N)(=O)=O)ccc21	5.3	97.2	nt
Cc1cccc(N2CCN(C(=O)CS(=O)(=O)Cc3nc(-c4ccccc4F)oc3C)CC2C)c1 (stereo unspecified)	6.2	90.3	nt
C=CCc1cccc2cc(C(=O)NC)c(=O)oc12	-4.6	-18.3*	108.1
Cc1cccc(C)c1NC(=O)CSc1nnc(-c2ccncc2)n1Cc1ccco1	0.6	99.1	90.5
CC(C)N(C(=O)CSc1nnnn1C1CCCC1)C(C)C	0.9	95.1	112.1
Cn1nnnc1SCC(=O)Nc1ccccc1Cl	-5.8	123.5	nt
c1ccc2sc(SN3CCOCC3)nc2c1	nt	152.3	78.9
CN1CCc2c(n(CC(O)CN3C(=O)c4ccccc4S3(=O)=O)c3ccccc23)C1=O (stereo unspecified)	nt	95.1	111.7
COc1cccc(-c2nnn(CC(=O)O)n2)c1	0.9	-22.3*	99.0
O=C(NC1CCCCC1)N1CCC(c2nc(-c3ccc(S(=O)(=O)N4CCCC4)cc3)no2)CC1	9.3	54.7	77.3
COC(=O)Nc1ccc(S(=O)(=O)N2CCCc3ccccc32)cc1	88.5*	47.2	103.7
CCOC(=O)N1CCN(C(=O)c2cc(-c3ccc(OCC)cc3)nc3ccccc23)CC1	86.7*	67.5	nt
N#Cc1ccccc1NC(=O)CSc1nccn1CCc1ccccc1	-4.0	82.4	89.0
Cc1cc(C(=O)OCC(=O)NCCc2ccccc2)c(C)o1	2.7	89.7	nt
COC(=O)c1[nH]c2c(c1C)C(=O)CC(c1cccs1)C2 (stereo unspecified)	97.2*	62.1	76.2
CCOCCCNC(=O)C(NC(=O)c1ccc(=O)[nH]c1)c1ccccc1 (stereo unspecified)	nt	73.2	nt
CC1CCc2sc3ncnc(N4CCOCC4)c3c2C1 (stereo unspecified)	5.5	152.9	71.4
COc1cc(OC)c(C(=O)Nc2ncn[nH]2)cc1OC	-7.3	129.1	85.9
SMILES	Jurkat viability	Her2 expr inh	SKBR3 24h inh
C=CCNc1ncnc2ccccc12	4.3	87.0	109.0
CC(C)Cn1c(N)c(C(=O)COC(=O)c2cc(-c3ccco3)nc3ccccc23)c(=O)n(C)c1=O	15.1	92.8	nt
CCC(C)Nc1nc2c(c(=O)n(C)c(=O)n2C)n1Cc1ccc(Cl)cc1 (stereo unspecified)	3.2	84.7	nt
Cn1c(=O)n(CC(=O)N2CCOCC2)c2ccccc21	5.6	106.3	101.5
Cc1cc(=O)[nH]c2n[nH]c(-c3ccccc3)c12	6.4	93.2	91.1
CCNc1nc2c(c(=O)n(C)c(=O)n2C)n1Cc1ccc(Cl)cc1	57.5*	95.9	nt
CCN(CC)S(=O)(=O)c1ccc(NC(=O)c2ccc(NS(C)(=O)=O)cc2)cc1	5.9	107.1	78.6
CC(C)N(Cc1nnc(-c2ccccc2Cl)o1)C(=O)c1cccc(C#N)c1	nt	92.1	79.3
CCOC(=O)Cn1nnnc1C(CC)N(Cc1cccs1)Cc1cc2ccc(OC)cc2[nH]c1=O (stereo unspecified)	1.6	-9.3*	101.2
COc1ccc(CNC(=O)C2CC(c3cccc(OC)c3)=NO2)cc1 (stereo unspecified)	1.8	111.6	nt
CS(=O)c1nc(-c2ccc(Br)cc2)cc(-c2ccccc2)c1C#N (stereo unspecified)	100.1*	-21.9*	?
COCCN(CCOC)S(=O)(=O)c1ccc(C(=O)Nc2nnc(C)o2)cc1	9.1	104.2	19.2*
Cc1nc(C)c2c(=O)cc(-c3ccccc3)[nH]c2n1	54.3*	51.1	nt
COc1ccc(CCNC(=O)COC(=O)c2cnccn2)cc1	-9.3	123.9	nt
O=C(Cn1c(CC(=O)N2CCCC2)nc2ccccc21)NCc1ccccc1	-2.1	94.5	88.1
CCCSC1=N/C(=C\C=C\c2ccco2)C(=O)S1	-1.7	-3.4*	nt
CNC(=O)c1ccccc1NC(=O)c1cccc(S(=O)(=O)N2CCC(C)CC2)c1	3.4	156.8	43.1*
CC1CC(C)CN(CCCNC(=O)CNC(=O)Cn2ccc3ccccc3c2=O)C1 (stereo unspecified)	nt	nt	103.4
